# This excerpt belongs to a sample that is enriched for hits.
# HIV RNase H inh-1 – inhibitors of HIV-1 reverse transcriptase RNase H. RT-RNase H RNA/DNA duplex cleavage, fluorescence. inhibition, % at 10 µM. 65,000 tested, 1.9% active. AID 565; in the data active means inhibition above about 50%
# HIV RNase H inh-2 – confirmation of HIV-1 reverse transcriptase RNase H inhibitors. shares compounds with HIV RNase H inh-1. Recombinant RT RNase H, fluorescent RNA/DNA duplex cleavage. inhibition, % at 10 µM. 1,000 tested, 39% active; in the data active means inhibition above about 48%; inconclusive means no clear call, values can overlap the other calls
# An asterisk follows results filed as active; u = inconclusive.
SMILES,HIV RNase H inh-1,others
Cc1cc(=O)oc2cc(OCC(=O)NCCc3nc4ccccc4[nH]3)ccc12,13.3,
O=C(C1CCN(S(=O)(=O)c2cccc3cccnc23)CC1)N1CCN(C2CCCC2)CC1,-20.1,
CCN(CC)C(=O)CSc1nc(C)cc(-c2cccs2)c1C#N,25.0,
CCn1c(CSc2nc(C)cc(C)n2)nnc1SCC(=O)N1CCCc2ccccc21,-4.3,
Cc1ccc(NC(C(N)=O)c2c(C)[nH]c(=O)[nH]c2=O)cc1 (stereo not given),4.1,
O=C1c2ccccc2CC1Sc1nnc(-c2ccncc2)o1 (stereo not given),45.9,
CCOC(=O)CSC1=C(C#N)C(c2ccccc2)C(C(C)=O)=C(C)N1 (stereo not given),2.6,
CCOC(=O)CSc1nnc(CNC(=O)c2ccc(S(=O)(=O)N3CCCCC3)cc2)n1C,3.0,
O=C(CSc1nnc(-c2ccco2)n1Cc1ccccc1)c1ccc(F)cc1,-70.8,
C=CCn1c(SCC(=O)Nc2nccs2)nnc1-c1cc2cccc(OC)c2o1,53.4*,
CC(C)(C)c1csc(NC(=O)Cn2c(=O)oc3ccccc32)n1,87.6*,HIV RNase H inh-2=21.2
O=C1NCN(c2ccccc2)C12CCN(c1nnnn1-c1ccccc1)CC2,-17.1,
CCOc1ccc(-n2c(=O)c3c4c(sc3n(CC(=O)NCc3ccco3)c2=O)CCC4)cc1,57.3*,HIV RNase H inh-2=87.3*
COc1ccc(CCNC(=O)c2c(O)c3cccc4c3n(c2=O)CC4)cc1,83.5*,HIV RNase H inh-2=67.2*
COc1ccc(CN(Cc2ccccn2)C(=O)CN2C(=O)C(C)Oc3ccccc32)cc1 (stereo not given),-6.3,
Cc1[nH]c2ccc(-c3nnc(SCC(=O)c4ccc(F)cc4)o3)cc2c1C,78.5*,HIV RNase H inh-2=u
COc1cccc(C2N(c3cccc(Cl)c3)C(=O)C3CCCN32)c1 (stereo not given),-9.9,
Cc1nc2sc3c(c2c(=O)o1)CC(C)(C)OC3,0.1,
CCNc1nc(SC(C)C(=O)OC)nc(N2CCOCC2)n1 (stereo not given),-11.8,
CCC(C)(C)NC(=O)C(c1ccc(F)cc1)N(Cc1ccco1)C(=O)c1cnccn1 (stereo not given),3.1,
Cc1ccccc1N1C(=O)CC(N2CCC(C(N)=O)CC2)C1=O (stereo not given),34.3,
N#CC1=C(N)OC(c2ccccc2)=C(C#N)C1c1ccc2c(c1)OCO2 (stereo not given),-12.7,
CCn1c(=O)c(C(=O)NCc2cccnc2)c(O)c2ccccc21,-16.3,
O=C(CSc1ncc(-c2ccc(F)cc2)[nH]1)Nc1cccc(O)c1,-6.7,
COc1nccc(Nc2ccccc2)c1C#N,-3.6,
SMILES,HIV RNase H inh-1,others
CCOC(=O)c1c(C)[nH]c(C(=O)Cn2nnc(-c3ccccc3)n2)c1C,35.5,
COc1ccc(NC(=O)CSc2nnc(-c3cccs3)n2-c2ccccc2)cc1,-4.2,
COC(=O)c1sc2ccccc2c1C(=O)OC,-26.6,
CC1CCN(S(=O)(=O)c2ccc(NC(=O)Cn3nnc(-c4ccccc4F)n3)cc2)CC1,69.4*,HIV RNase H inh-2=39.0
O=C(NC1CCCc2ccccc21)C1CCN(C(=O)c2sccc2-n2cccc2)CC1 (stereo not given),-1.6,
CC1(C)Oc2ccc(C(=O)N3CCCC3)cc2N(CC(=O)NCc2ccccc2)C1=O,2.3,
Cc1cc(NC(=O)COC(=O)CCCOc2ccc(Cl)cc2C)no1,9.1,
O=C(Nc1nonc1NC(=O)C1CCCCC1)C1CCCCC1,-0.8,
COc1ccc(S(=O)(=O)n2nc(OC(=O)c3c(-c4ccccc4Cl)noc3C)cc2N)cc1,-2.1,
CCOc1ccc(-c2nnc3sc(COc4ccc(Cl)cc4)nn23)cc1,-11.2,
Cc1ccc(NCc2nnc(SCC(=O)c3ccccc3)n2Cc2ccco2)c(C)c1,-5.2,
COc1cccc(-n2c(SCC(=O)Nc3cc(C)on3)nc3c([nH]c4ccccc43)c2=O)c1,-4.5,
O=C1CS/C(=N\c2ccccn2)N1C1CCCCC1,-5.2,
COc1cc(-c2nnc3sc(C4CCCCC4)nn23)cc(OC)c1OC,-21.9,
COCC(=O)Nc1sc2c(c1C(=O)OC)CCC(C)C2 (stereo not given),-28.1,
COc1ccccc1-c1cc(C(=O)Nc2ccccc2SC)no1,-7.2,
CCOC(=O)c1ccc2c(c1)nc(SC/C(O)=C(\C#N)c1nc3ccccc3[nH]1)n2CC,33.0,
Cc1ccc(C)c(Cn2c(=O)n(CCC(=O)NCc3ccco3)c(=O)c3ccccc32)c1,74.9*,HIV RNase H inh-2=47.5
NC(=O)c1sc2nc3c(c(-c4ccco4)c2c1N)CCC3,-64.2,
C=CCN1C(=O)CC(C(=O)NC)SC1=Nc1ccc(C(=O)OCC)cc1 (stereo not given),2.7,
O=C(CSc1nnc(-c2cccnc2)o1)c1cc2ccccc2oc1=O,-3.5,
CC1CCCN(C(=O)C2CCN(S(=O)(=O)c3cccc4cccnc34)CC2)C1 (stereo not given),-15.6,
O=C1c2ccccc2C(=O)N1CCN1CCCCC1,1.9,
CCCCCCn1c(SCC(=O)OC)nc2c1c(=O)[nH]c(=O)n2C,92.5*,HIV RNase H inh-2=65.6*
COCCNC(=O)CN(c1cc(Cl)ccc1OC)S(C)(=O)=O,-6.8,
SMILES,HIV RNase H inh-1,others
CCCN1c2cccc3cccc(c23)S1(=O)=O,-62.5,
CCOc1ccc(-c2nnn(CC(=O)NCc3ccco3)n2)cc1,1.4,
COCCNC(=O)CSc1nc2cc(OC)c(OC)cc2c(=O)n1Cc1ccco1,-19.0,
c1ccc2[nH]c(SN3CCOCC3)nc2c1,90.6*,HIV RNase H inh-2=66.1*
CCC(C)n1c(C)nc2c(c1=O)c1nc3ccccc3nc1n2-c1ccc2c(c1)OCCO2 (stereo not given),0.0,
COc1ccc(C(=O)Nc2cccc3c2C(=O)NC3=O)cc1S(=O)(=O)N1CCOCC1,-2.4,
CCOC(=O)c1c(C)[nH]c(C(=O)CSc2nc3ccccc3o2)c1C,90.0*,HIV RNase H inh-2=68.9*
Fc1ccccc1N1CCN(Cc2nc(-c3ccc(Cl)cc3Cl)no2)CC1,-2.2,
Cc1ccc(C)n1NC(=O)c1ccco1,-3.1,
Cc1nc(COC(=O)c2c(C)nn(-c3ccccc3)c2C)cs1,-28.2,
Cc1ccccc1OCc1nnc2n1CC(C)S2 (stereo not given),-13.5,
Cc1ccc(/C(O)=C2\C(=O)C(=O)N(CC(C)O)C2c2ccc(N(C)C)cc2)cc1 (stereo not given),8.2,
O=C(CSc1nnc(CNc2ccc(F)cc2)o1)N1CCN(C(=O)c2ccco2)CC1,-11.8,
COc1ccc(S(=O)(=O)N2CCCC2C(=O)Nc2ccc(C(C)=O)cc2)cc1 (stereo not given),-2.9,
CCOC(=O)c1cccc(NC(=O)CN(c2ccc(C)cc2)S(=O)(=O)c2c(C)n[nH]c2C)c1,9.7,
COc1ccc(C2C(C(=O)O)c3ccccc3C(=O)N2C)cc1Br (stereo not given),-3.2,
Cn1cccc1-c1nc2ccc(NC(=O)c3ccccc3)cc2[nH]1,-0.7,
COc1ccc(C2=NO[C@@H]3C(=O)N(c4ccc(C)cc4C)C(=O)[C@H]23)cc1OC,54.3*,HIV RNase H inh-2=-7.5
COc1cc(OC)c(C2CC(=O)N3CN(c4ccccc4)CSC3=C2C#N)cc1OC (stereo not given),33.2,
CCOC(=O)N(c1ccccc1)P1(=S)OCC(C)O1 (stereo not given),-1.1,
COc1ccc(C(=O)Nc2oc(-c3ccccc3)c(-c3ccccc3)c2C#N)cc1OC,62.3*,HIV RNase H inh-2=u
COc1cccc(-c2cc(C(=O)Nc3ccc(OC)c(OC)c3)no2)c1,-2.9,
O=C(CSc1nnc(COc2ccc3c(c2)CCCC3)o1)Nc1ccc(F)cc1,58.9*,
CN1c2cccc3cccc(c23)N(C)C1(C)C,2.5,
Cc1cc(C)c2cc(C#N)c(SCC(=O)NCc3ccco3)nc2c1,72.0*,HIV RNase H inh-2=35.2
CC(C)(C)C(=O)/C=C(N)/C=C/c1ccccc1,-7.6,
Cc1nc2nc(C)c(CCC(=O)NCc3ccc4c(c3)OCO4)c(C)n2n1,1.4,
O=C1c2oc3ccccc3c(=O)c2C(c2ccc(Br)cc2)N1c1ncccn1 (stereo not given),4.0,
CCOc1ccc(S(=O)(=O)N2CCc3ccccc3C2)cc1,-7.6,

# Bioassay records as filed in PubChem BioAssay.
